Measurements as given in paper PMC11062922 (Nature Chemical Biology, 2023).
Read-outs that look alike come from different tables or passages of the source.

Legend:
Settings in all cases: read-out: apparent Kd, n = 1
NUAK2 = tested on: NUAK2
PAK6 = tested on: PAK6
RET = tested on: RET
[1] = compound concentrations:100 nM and 1000 nM (sheet 'Lestaurtinib' of Supplementary Table 1),run:Lestaurtinib_03252_R1,Plate:MR032
[2] = compound concentrations:100 nM and 1000 nM (sheet 'Lestaurtinib' of Supplementary Table 1),run:Lestaurtinib_03260_R2,Plate:MR033
[3] = compound concentrations:100 nM and 1000 nM (sheet 'Lestaurtinib' of Supplementary Table 1),run:Lestaurtinib_02339_R2,Plate:MR001
[4] = compound concentrations:100 nM and 1000 nM (sheet 'Lestaurtinib' of Supplementary Table 1),run:Lestaurtinib_02364_R3,Plate:MR002
[5] = compound concentrations:100 nM and 1000 nM (sheet 'Lestaurtinib' of Supplementary Table 1),run:Lestaurtinib_02367_R3,Plate:MR003
[6] = compound concentrations:100 nM and 1000 nM (sheet 'Lestaurtinib' of Supplementary Table 1),run:Lestaurtinib_02381_R3,Plate:MR004
[7] = compound concentrations:100 nM and 1000 nM (sheet 'Lestaurtinib' of Supplementary Table 1),run:Lestaurtinib_02422_R3,Plate:MR006
[8] = compound concentrations:100 nM and 1000 nM (sheet 'Lestaurtinib' of Supplementary Table 1),run:Lestaurtinib_02437_R1,Plate:MR007

Question: What does the source list for Lestaurtinib?
Answer: potency estimated from few doses (NUAK2; compound concentrations:100 nM and 1000 nM (sheet 'Lestaurtinib' of Supplementary Table 1),run:Lestaurtinib_03172_R1,Plate:MR031): 98.7 nM; potency estimated from few doses (NUAK2; [1]): 45.5 nM; potency estimated from few doses (NUAK2; compound concentrations:100 nM and 1000 nM (sheet 'Lestaurtinib' of Supplementary Table 1),run:Lestaurtinib_03252_R2,Plate:MR032): 831 nM; potency estimated from few doses (NUAK2; [2]): 387 nM; potency estimated from few doses (PAK6; [3]): 151 nM; potency estimated from few doses (PAK6; compound concentrations:100 nM and 1000 nM (sheet 'Lestaurtinib' of Supplementary Table 1),run:Lestaurtinib_02364_R2,Plate:MR002): 137 nM; potency estimated from few doses (PAK6; [4]): 91000 nM; potency estimated from few doses (PAK6; [5]): 89.2 nM; potency estimated from few doses (PAK6; compound concentrations:100 nM and 1000 nM (sheet 'Lestaurtinib' of Supplementary Table 1),run:Lestaurtinib_02381_R1,Plate:MR004): 771 nM; potency estimated from few doses (PAK6; [6]): 136 nM; potency estimated from few doses (PAK6; compound concentrations:100 nM and 1000 nM (sheet 'Lestaurtinib' of Supplementary Table 1),run:Lestaurtinib_02407_R1,Plate:MR005): 1800 nM; potency estimated from few doses (PAK6; compound concentrations:100 nM and 1000 nM (sheet 'Lestaurtinib' of Supplementary Table 1),run:Lestaurtinib_02407_R2,Plate:MR005): 521 nM; potency estimated from few doses (PAK6; compound concentrations:100 nM and 1000 nM (sheet 'Lestaurtinib' of Supplementary Table 1),run:Lestaurtinib_02407_R3,Plate:MR005): 1490 nM; potency estimated from few doses (PAK6; [7]): 1350 nM; potency estimated from few doses (PAK6; [8]): 42.8 nM; potency estimated from few doses (PAK6; compound concentrations:100 nM and 1000 nM (sheet 'Lestaurtinib' of Supplementary Table 1),run:Lestaurtinib_02437_R2,Plate:MR007): 638 nM; potency estimated from few doses (PAK6; compound concentrations:100 nM and 1000 nM (sheet 'Lestaurtinib' of Supplementary Table 1),run:Lestaurtinib_02437_R3,Plate:MR007): 165 nM; potency estimated from few doses (PAK6; compound concentrations:100 nM and 1000 nM (sheet 'Lestaurtinib' of Supplementary Table 1),run:Lestaurtinib_02438_R2,Plate:MR008): 113 nM; potency estimated from few doses (PAK6; compound concentrations:100 nM and 1000 nM (sheet 'Lestaurtinib' of Supplementary Table 1),run:Lestaurtinib_02443_R1,Plate:MR009): 830 nM; potency estimated from few doses (PAK6; compound concentrations:100 nM and 1000 nM (sheet 'Lestaurtinib' of Supplementary Table 1),run:Lestaurtinib_02443_R2,Plate:MR009): 1300 nM; potency estimated from few doses (PAK6; compound concentrations:100 nM and 1000 nM (sheet 'Lestaurtinib' of Supplementary Table 1),run:Lestaurtinib_02443_R3,Plate:MR009): 169 nM; potency estimated from few doses (PAK6; compound concentrations:100 nM and 1000 nM (sheet 'Lestaurtinib' of Supplementary Table 1),run:Lestaurtinib_02473_R3,Plate:MR010): 121 nM; potency estimated from few doses (PAK6; compound concentrations:100 nM and 1000 nM (sheet 'Lestaurtinib' of Supplementary Table 1),run:Lestaurtinib_02482_R2,Plate:MR011): 852 nM; potency estimated from few doses (PAK6; compound concentrations:100 nM and 1000 nM (sheet 'Lestaurtinib' of Supplementary Table 1),run:Lestaurtinib_02482_R3,Plate:MR011): 797 nM; potency estimated from few doses (PAK6; compound concentrations:100 nM and 1000 nM (sheet 'Lestaurtinib' of Supplementary Table 1),run:Lestaurtinib_02487_R1,Plate:MR012): 1690 nM; potency estimated from few doses (PAK6; compound concentrations:100 nM and 1000 nM (sheet 'Lestaurtinib' of Supplementary Table 1),run:Lestaurtinib_02487_R3,Plate:MR012): 100 nM; potency estimated from few doses (PAK6; compound concentrations:100 nM and 1000 nM (sheet 'Lestaurtinib' of Supplementary Table 1),run:Lestaurtinib_02496_R2,Plate:MR013): 1370 nM; potency estimated from few doses (PAK6; compound concentrations:100 nM and 1000 nM (sheet 'Lestaurtinib' of Supplementary Table 1),run:Lestaurtinib_02496_R3,Plate:MR013): 1590 nM; potency estimated from few doses (PAK6; compound concentrations:100 nM and 1000 nM (sheet 'Lestaurtinib' of Supplementary Table 1),run:Lestaurtinib_02566_R1,Plate:MR014): 49.6 nM; potency estimated from few doses (PAK6; compound concentrations:100 nM and 1000 nM (sheet 'Lestaurtinib' of Supplementary Table 1),run:Lestaurtinib_02566_R3,Plate:MR014): 35.1 nM; potency estimated from few doses (PAK6; compound concentrations:100 nM and 1000 nM (sheet 'Lestaurtinib' of Supplementary Table 1),run:Lestaurtinib_02572_R3,Plate:MR015): 1350 nM; potency estimated from few doses (PAK6; compound concentrations:100 nM and 1000 nM (sheet 'Lestaurtinib' of Supplementary Table 1),run:Lestaurtinib_02577_R1,Plate:MR016): 1350 nM; potency estimated from few doses (PAK6; compound concentrations:100 nM and 1000 nM (sheet 'Lestaurtinib' of Supplementary Table 1),run:Lestaurtinib_02584_R1,Plate:MR017): 953 nM; potency estimated from few doses (PAK6; compound concentrations:100 nM and 1000 nM (sheet 'Lestaurtinib' of Supplementary Table 1),run:Lestaurtinib_02584_R3,Plate:MR017): 896 nM; potency estimated from few doses (PAK6; compound concentrations:100 nM and 1000 nM (sheet 'Lestaurtinib' of Supplementary Table 1),run:Lestaurtinib_02601_R2,Plate:MR018): 846 nM; potency estimated from few doses (PAK6; compound concentrations:100 nM and 1000 nM (sheet 'Lestaurtinib' of Supplementary Table 1),run:Lestaurtinib_02601_R3,Plate:MR018): 974 nM; potency estimated from few doses (PAK6; compound concentrations:100 nM and 1000 nM (sheet 'Lestaurtinib' of Supplementary Table 1),run:Lestaurtinib_02606_R1,Plate:MR019): 1440 nM; potency estimated from few doses (PAK6; compound concentrations:100 nM and 1000 nM (sheet 'Lestaurtinib' of Supplementary Table 1),run:Lestaurtinib_02606_R2,Plate:MR019): 722 nM; potency estimated from few doses (PAK6; compound concentrations:100 nM and 1000 nM (sheet 'Lestaurtinib' of Supplementary Table 1),run:Lestaurtinib_02624_R1,Plate:MR020): 730 nM; potency estimated from few doses (PAK6; compound concentrations:100 nM and 1000 nM (sheet 'Lestaurtinib' of Supplementary Table 1),run:Lestaurtinib_02624_R2,Plate:MR020): 686 nM; potency estimated from few doses (PAK6; compound concentrations:100 nM and 1000 nM (sheet 'Lestaurtinib' of Supplementary Table 1),run:Lestaurtinib_02624_R3,Plate:MR020): 783 nM; potency estimated from few doses (PAK6; compound concentrations:100 nM and 1000 nM (sheet 'Lestaurtinib' of Supplementary Table 1),run:Lestaurtinib_02748_R1,Plate:MR024): 896 nM; potency estimated from few doses (PAK6; compound concentrations:100 nM and 1000 nM (sheet 'Lestaurtinib' of Supplementary Table 1),run:Lestaurtinib_02752_R1,Plate:MR025): 793 nM; potency estimated from few doses (PAK6; compound concentrations:100 nM and 1000 nM (sheet 'Lestaurtinib' of Supplementary Table 1),run:Lestaurtinib_02752_R2,Plate:MR025): 782 nM; potency estimated from few doses (PAK6; compound concentrations:100 nM and 1000 nM (sheet 'Lestaurtinib' of Supplementary Table 1),run:Lestaurtinib_02752_R3,Plate:MR025): 799 nM; potency estimated from few doses (PAK6; compound concentrations:100 nM and 1000 nM (sheet 'Lestaurtinib' of Supplementary Table 1),run:Lestaurtinib_02765_R2,Plate:MR026): 766 nM; potency estimated from few doses (PAK6; compound concentrations:100 nM and 1000 nM (sheet 'Lestaurtinib' of Supplementary Table 1),run:Lestaurtinib_02766_R1,Plate:MR027): 519 nM; potency estimated from few doses (PAK6; compound concentrations:100 nM and 1000 nM (sheet 'Lestaurtinib' of Supplementary Table 1),run:Lestaurtinib_02766_R2,Plate:MR027): 66 nM; potency estimated from few doses (PAK6; compound concentrations:100 nM and 1000 nM (sheet 'Lestaurtinib' of Supplementary Table 1),run:Lestaurtinib_02766_R3,Plate:MR027): 696 nM; potency estimated from few doses (PAK6; compound concentrations:100 nM and 1000 nM (sheet 'Lestaurtinib' of Supplementary Table 1),run:Lestaurtinib_02768_R1,Plate:MR028): 996 nM; potency estimated from few doses (PAK6; compound concentrations:100 nM and 1000 nM (sheet 'Lestaurtinib' of Supplementary Table 1),run:Lestaurtinib_02795_R1,Plate:MR022): 648 nM; potency estimated from few doses (PAK6; compound concentrations:100 nM and 1000 nM (sheet 'Lestaurtinib' of Supplementary Table 1),run:Lestaurtinib_02795_R2,Plate:MR022): 528 nM; potency estimated from few doses (PAK6; compound concentrations:100 nM and 1000 nM (sheet 'Lestaurtinib' of Supplementary Table 1),run:Lestaurtinib_02795_R3,Plate:MR022): 1440 nM; potency estimated from few doses (PAK6; compound concentrations:100 nM and 1000 nM (sheet 'Lestaurtinib' of Supplementary Table 1),run:Lestaurtinib_02802_R1,Plate:MR029): 604 nM; potency estimated from few doses (PAK6; compound concentrations:100 nM and 1000 nM (sheet 'Lestaurtinib' of Supplementary Table 1),run:Lestaurtinib_02802_R3,Plate:MR029): 85.9 nM; potency estimated from few doses (PAK6; compound concentrations:100 nM and 1000 nM (sheet 'Lestaurtinib' of Supplementary Table 1),run:Lestaurtinib_02896_R1,Plate:MR030): 541 nM; potency estimated from few doses (PAK6; compound concentrations:100 nM and 1000 nM (sheet 'Lestaurtinib' of Supplementary Table 1),run:Lestaurtinib_02896_R2,Plate:MR030): 1310 nM; potency estimated from few doses (PAK6; compound concentrations:100 nM and 1000 nM (sheet 'Lestaurtinib' of Supplementary Table 1),run:Lestaurtinib_02896_R3,Plate:MR030): 785 nM; potency estimated from few doses (PAK6; compound concentrations:100 nM and 1000 nM (sheet 'Lestaurtinib' of Supplementary Table 1),run:Lestaurtinib_03172_R2,Plate:MR031): 581 nM; potency estimated from few doses (PAK6; [1]): 825 nM; potency estimated from few doses (PAK6; compound concentrations:100 nM and 1000 nM (sheet 'Lestaurtinib' of Supplementary Table 1),run:Lestaurtinib_03260_R1,Plate:MR033): 744 nM; potency estimated from few doses (PAK6; [2]): 805 nM; potency estimated from few doses (RET; [3]): 240 nM; potency estimated from few doses (RET; [4]): 273 nM; potency estimated from few doses (RET; compound concentrations:100 nM and 1000 nM (sheet 'Lestaurtinib' of Supplementary Table 1),run:Lestaurtinib_02367_R1,Plate:MR003): 274 nM; potency estimated from few doses (RET; compound concentrations:100 nM and 1000 nM (sheet 'Lestaurtinib' of Supplementary Table 1),run:Lestaurtinib_02367_R2,Plate:MR003): 260 nM; potency estimated from few doses (RET; [5]): 265 nM; potency estimated from few doses (RET; compound concentrations:100 nM and 1000 nM (sheet 'Lestaurtinib' of Supplementary Table 1),run:Lestaurtinib_02381_R2,Plate:MR004): 218 nM; potency estimated from few doses (RET; [6]): 113 nM; potency estimated from few doses (RET; compound concentrations:100 nM and 1000 nM (sheet 'Lestaurtinib' of Supplementary Table 1),run:Lestaurtinib_02422_R1,Plate:MR006): 162 nM; potency estimated from few doses (RET; [7]): 269 nM; potency estimated from few doses (RET; [8]): 142 nM
